Bioassay records from PubChem.
In the library only some 5.9% were active in any assay of this set; here they are far more common.
ATXN2 expr inh: reduces ATXN2 reporter expression in HEK-293 cells; AID 1745845; hit rate 0.72% among 360,000; Potency, µM (top dose mostly 57 µM), without a hit: top-dose activity change, negative = inhibition, most hits filed as inhibitors; HEK-293 ATXN2-luciferase reporter, luminescence, 24 h; note: % is set by controls: 0 for no effect and ±100 for the full control effect; nearly all actives have a fitted effect of over 55% in size
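qHTS (up to 57 uM final) was run with 24 h compound exposure of reporter cells at 37 °C. Each well was multiplexed: SteadyGlo luminescence measured ATXN2-luciferase expression after a fluorogenic Gly-Phe-AFC viability readout (25 uM final).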
KB-3-1 tox: kills parental KB-3-1 adenocarcinoma cells; KB-3-1 viability, CellTiter-Glo ATP luminescence, 72 h; Potency, µM (titrated, usually from 46.1 µM), usual class: cytotoxic; hit rate 1.4% among 400,000; AID 1347075; note: % is set by controls: 0 for no effect and ±100 for the full control effect; nearly all actives have a fitted effect of over 60% in size
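Cytotoxicity measured as CellTiter-Glo luminescence after 72 h at 37 C. Compound titrations were pinned onto drug-naive KB-3-1 parental adenocarcinoma cells grown in DMEM with 10% FBS, and normalized data fitted to concentration-response curves.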
HepG2 viability: kills HepG2 cells in TGF-b inhibitor counter-screen. HepG2 CAGA-GFP viability, ATP luminescence, 18 h. Potency, µM (series often up to 46.1 µM), inactives show top-dose activity change, negative = cytotoxicity, actives largely listed as cytotoxic. hit rate 0.76% among 410,000
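HepG2 CAGA-GFP cells (1000/well, DMEM with 1% FBS) received compound, then TGF-beta at 500 pg/mL final, and were incubated 18 hours at 37 degrees C. Viability was read by CellTiter-Glo luminescence. Media-only wells were set as complete cell-killing and DMSO as no toxicity.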
TGFb SMAD3 inh: blocks TGF-b signaling; Potency, µM (top dose mostly 46.1 µM), inactives show at the highest dose activity, negative = inhibition, actives largely listed as inhibitors; AID 588855; HepG2 CAGA-GFP TGF-b/SMAD3 reporter, GFP fluorescence, 18 h; TGF-beta stimulated, 500 pg/mL final; hit rate 1.2% among 410,000; note: % is set by controls: 0 for no effect and ±100 for the full control effect; nearly all actives have a fitted effect of over 65% in size
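HEPG2 CAGA-GFP, 1000 cells/well; 2 h settle, 37 C; cpd via pin tool; TGF-b 500 pg/mL final; 18 h, 37 C; GFP imaging ex488/em500-530; %Activity normalised to -TGF-b and +DMSO controls; CRC fit, curve class.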
KB-V1 cytotox: KB-V1 MDR subline cytotoxicity. KB-V1 MDR cells viability, CellTiter-Glo, 72 h. hit rate 3.4% among 400,000. Potency, µM (doses to about 46.1 µM), actives largely listed as cytotoxic. AID 1347076; note: % is set by controls: 0 for no effect and ±100 for the full control effect; nearly all actives have a fitted effect of over 60% in size
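Drug-selected KB-V1 cells, grown in DMEM lacking phenol red with 10% FBS, receive compound titrations; after three days at 37 degrees C, surviving cell ATP is quantified by CellTiter-Glo luminescence and responses normalized and curve-fitted.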
S2 tox: cell viability loss in ATXN counter-screen; S2 cells (HEK-293 line with an ATXN2-luciferase reporter) viability, CellTiter-Fluor protease fluorescence, 24 h; hit rate 0.49% among 400,000; AID 651635; Potency, µM (highest dose often 56.7 µM), most hits filed as cytotoxic; note: nearly all actives have a fitted effect of over 40% in size
Starred values were filed as active, the others as inactive; i = inactive; ? = inconclusive; . = no result shown; [ ] = dose if it differs, or a comment. Calls come from the whole dose curve; as a rule, active = well fitted curve in the direction sought with a large enough effect; inconclusive = small, poorly fitted or top-dose-only effect, or another doubt; inactive = no such curve, though single readings can be large; an effect the other way counts as inactive or inconclusive. Potency is the fitted concentration of half-maximal effect.

SMILES	ATXN2 expr inh	KB-3-1 tox	HepG2 viability	TGFb SMAD3 inh	KB-V1 cytotox	S2 tox
CC(NC(=O)C12CC3CC(CC(C3)C1)C2)C(=O)NN=Cc1ccc([N+](=O)[O-])o1 (stereo not given)	?	?	-94%	?	?	?
COc1ccc(/C=C/C(=O)NCCc2ccc(OC)c(OC)c2)cc1	-17%	i	-18%	-8%	i	i
Cc1ccc(CN(c2ccc(C(=O)Nc3ccc4c(c3)OCO4)cc2)S(C)(=O)=O)cc1	9%	i	-1%	0%	6.5µM*	i
Cn1c(-c2ccccc2)cc(=O)cc1-c1ccccc1	.	i	-1%	22%	i	i
O=C(CCC(=O)c1ccc(F)cc1)Nc1ccc(Cl)cc1	-20%	i	-26%	-4%	i	i
CC(C)CNc1nc(Oc2ccc(OCC(N)=O)nn2)nc(N2CCOCC2)n1	.	.	2%	0%	.	.
CC(N)c1csc(NC(=O)c2cc(C(C)(C)C)nn2Cc2ccccc2)n1 (stereo not given)	?	?	-99%	22µM*	?	i
Cn1c(=O)[nH]c(=O)c2c1nc(N1CCOCC1)n2CCSc1nnnn1-c1ccccc1	10%	i	-4%	5%	i	i
Cc1c(C(=O)N2CCOCC2)oc2c1-c1nn(CC(=O)NCc3ccccc3)cc1CC2	.	.	-18%	-19%	.	.
COc1ccc(S(=O)(=O)NCC(c2ccco2)S(=O)(=O)c2cccs2)cc1C (stereo not given)	.	.	2%	?	.	.
CCOc1ccccc1NC(=O)Nc1ccc2nc(N3CCN(C)CC3)cc(C)c2c1	?	i	7.9µM*	?	?	.
Cc1ccc(Cn2c(=N)n(CC(O)COc3ccccc3)c3ccccc32)cc1 (stereo not given)	-24%	i	2.8µM*	?	16µM*	i
CC(C)(C)CC(C)(C)NCC(O)COc1c(F)cc(Br)cc1F (stereo not given)	?	?	-98%	?	21µM*	?
Cn1c(SCC(=O)N2CCN(Cc3ccccc3)CC2)nnc1-c1ccncc1	4%	i	2%	13%	i	i
C[n+]1ccccc1N1CCN(c2ccccc2Cl)CC1	-7%	21µM*	-30%	-12%	i	i
Cc1nnc(SCc2nc(N)nc(Nc3ccccc3)n2)s1	36%	i	1%	2%	i	i
CCOc1ccccc1NC(=O)c1c(NCc2sccc2C)sc2c1CCC(C)C2 (stereo not given)	.	.	-35%	.	.	.
CC(C)(C)C1CCc2c(sc(NC(=O)c3noc4c3CCCC4)c2C#N)C1 (stereo not given)	-2%	i	-21%	1%	?	i
CCO[C@H](Cc1ccc(OCCc2ccc(OS(C)(=O)=O)cc2)cc1)C(=O)O	16%	.	.	.	.	i
O=C(NN1CCOCC1)c1cc(-c2cccc(Cl)c2)nc2ccccc12	-13%	i	-7%	0%	12µM*	i
CCS(=O)(=O)c1ncc(Cl)c(C(=O)N(Cc2ccccc2)c2ccc(OC)cc2)n1	.	.	3.2µM*	3.2µM*	.	.
COCCN1Cc2cccc(C(=O)NCc3ccccn3)c2C1=O	-8%	i	-9%	2%	i	i
CCC(c1nnnn1-c1ccc2c(c1)OCCO2)N1CCN(c2ccccc2OC)CC1 (stereo not given)	-17%	?	.	.	7.3µM*	i
O=c1c2ccccc2nc(-c2ccccc2)n1Cc1ccco1	2%	i	-13%	1%	12µM*	i
NCCCCNc1ncnc2ccc(-c3ccc4c(c3)OCO4)cc12	.	i	.	.	i	.
SMILES	ATXN2 expr inh	KB-3-1 tox	HepG2 viability	TGFb SMAD3 inh	KB-V1 cytotox	S2 tox
CCc1ccc(/C=C2\Oc3cc(OC(=O)N4CCOCC4)ccc3C2=O)cc1	-10%	?	-1%	1%	21µM*	i
c1ccc2c(C3=NNC(=NC4CCCCC4)SC3)c[nH]c2c1	10%	i	-37%	?	i	i
N#Cc1c(NC(=O)C2CC(c3ccccc3Cl)=NO2)sc2c1CCC2 (stereo not given)	19%	i	-60%	-5%	26µM*	i
CSc1ccc(CN(C)C(=O)COc2ccc(C(=O)c3ccccc3)cc2)cc1	-14%	21µM*	-5%	?	9.2µM*	i
CCOc1cc(CN2CCC(CO)(Cc3cccc(C(F)(F)F)c3)CC2)ccc1OC	-17%[2.22 µM]	26µM*	-85%	?	i	?
COc1cc(F)c(F)c(Nc2ccc(I)cc2F)c1NS(=O)(=O)C1(C[C@H](O)CO)CC1	-6%	.	.	.	.	.
N#Cc1ccc(OCC(O)CN2CCN(C(c3ccccc3)c3ccccc3)CC2)cc1 (stereo not given)	-11%	i	-26%	-8%	i	i
O=S1(=O)N=C(Oc2ccccc2C(F)(F)F)c2ccccc21	.	i	.	.	?	.
Cc1ncc2c(c1CNC(=O)/C=C/c1cccs1)CCN(C(=O)c1c(C)noc1C)C2	.	.	.	.	.	i
CCc1sc(N2C(=O)C3C4CCC(C4=C(C)C)C3C2=O)nc1-c1ccccc1 (stereo not given)	7%	i	-22%	?	12µM*	i
C#CCOc1ccc(-c2nnc(Nc3cccc(C)c3)c3ccccc23)cc1	?	?	-31%	?	i	?
CCn1c(N2CCN(S(=O)(=O)c3ccc(F)cc3)CC2)nc2ccccc21	-20%	?	-14%	0%	12µM*	i
CCOC(=O)C(=Cc1ccc(Br)cc1)C(=O)OCC	?	?	14µM*	18µM*	16µM*	8.9µM*
CCCC(CCC)(C(=O)OCC)C(=O)OCC	-8%	.	.	.	.	i
Cc1ccc(C)c(N2CCN(C(=O)c3cc4ccc5cccnc5c4[nH]3)CC2)c1	.	i	-23%	16µM*	i	.
O=C(Nc1ccc(C(F)(F)F)cc1)c1cc(S(=O)(=O)NC2CCCCC2)ccc1F	?	i	-103%	13µM*	?	?
Cc1ccc(Cl)cc1NS(=O)(=O)c1cc2c(cc1Cl)CCC(=O)N2	.	i	.	.	i	.
CCNc1nc(NCC)nc(N/N=C/c2ccc([N+](=O)[O-])o2)n1	-18%	?	-32%	?	21µM*	i
CC1(Cc2ccc(F)cc2)C(=O)Nc2c(Cl)ccc(Cl)c21 (stereo not given)	-21%	i	-4%	-17%	i	i
